In the library only some 19% were active in any assay of this set; here they are far more common.
TDP1 cell CPT: DT40-hTDP1 cell growth loss with CPT; Potency, µM (doses to about 46.2 µM), most hits filed as inhibitors; chicken DT40 Tdp1-/-;hTDP1 cells + 20 nM CPT, ATP luminescence, 48 h; AID 686979; actives 12% (n = 420,000); further: nearly all actives have a fitted effect of over 55% in size
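Cell growth measured by CellTiter-Glo luminescence after a minimum 48 h, 37 C compound exposure with 20 nM CPT in Tdp1-knockout DT40 cells stably expressing hTDP1, seeded 400/well; qHTS titration format.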
KB-3-1 cytotox: kills parental KB-3-1 adenocarcinoma cells. Potency, µM (doses to about 46.1 µM), usual class: cytotoxic. actives 1.4% (n = 400,000). KB-3-1 viability, CellTiter-Glo ATP luminescence, 72 h; further: nearly all actives have a fitted effect of over 60% in size
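72 h, 37 °C compound treatment of KB-3-1 parental cells; CellTiter-Glo added, 10 min, luminescence read. Data corrected against DMSO-only plates and normalized before curve fitting.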
HT1080-NT tox: kills 2HG-producing HT-1080-NT fibrosarcoma cells. HT-1080-NT fibrosarcoma viability, CellTiter-Glo ATP luminescence, 48 h. Potency, µM (top dose mostly 46.1 µM), hits mostly cytotoxic. actives 1.6% (n = 360,000). AID 686970;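 further: NT is the 2HG producing partner of a matched IDH1 knockdown line; nearly all actives have a fitted effect of over 55% in size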
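Luminescent CellTiter-Glo readout after 48 hours of compound exposure at 37 degrees C defined viability of HT-1080-NT cells. Activity was normalized to DMSO wells and cell-free media wells; concentration-response curves were fitted and assigned curve classes.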
HT1080 IDH1KD tx: kills HT-1080 cells with IDH1 knockdown | HT-1080 IDH1 knockdown viability, ATP luminescence, 48 h | Potency, µM (highest dose often 46.1 µM), most hits filed as cytotoxic | actives 2% (n = 360,000) | AID 686971
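% activity derives from luminescence (CellTiter-Glo), normalised to DMSO and no-cell wells. HT-1080-IDH1KD cells, 750/well, had 48 h compound exposure at 37 °C.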
KB-V1 MDR tox: kills drug-selected multidrug resistant KB-V1 cells; KB-V1 MDR cells viability, CellTiter-Glo, 72 h; AID 1347076; actives 3.4% (n = 400,000); Potency, µM (highest dose often 46.1 µM), hits mostly cytotoxic; further: nearly all actives have a fitted effect of over 60% in size
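Following 72 h at 37 degrees C with compound, KB-V1 cell viability was read by CellTiter-Glo luminescence, medium being phenol-red-free DMEM plus 10% FBS; concentration-response parameters came from normalized, curve-fitted qHTS data.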
TDP1 cell noCPT: qHTS for Inhibitors of human tyrosyl-DNA phosphodiesterase 1 (TDP1): qHTS in cells in absence of CPT. DT40 Tdp1-/- hTDP1 cells, no CPT, ATP luminescence, 48 h. Potency, µM (doses to about 46.2 µM), actives largely listed as inhibitors. actives 15% (n = 420,000); further: nearly all actives have a fitted effect of over 55% in size
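Chicken DT40 Tdp1-/- cells stably complemented with human TDP1 were seeded at 400 cells/well with DMSO in place of 20 nM camptothecin. After compound pinning, cells grew at least 48 hr at 37 °C; viability read by CellTiter-Glo luminescence.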
Numbers stand for hits; ! = repeats disagree; [ ] = remark or other dose. The call rests on the fitted dose curve; in most records, active means well fitted curve in the direction sought with a large enough effect; inconclusive means small, poorly fitted or top-dose-only effect, or another doubt; inactive means no such curve, though single readings can be large; an effect the other way counts as inactive or inconclusive.

For O=c1c2ccccc2nc(-c2ccoc2)n1-c1ccccc1Cl the results were TDP1 cell CPT 20.6µM, KB-3-1 cytotox inconclusive, HT1080-NT tox inactive, HT1080 IDH1KD tx inconclusive, KB-V1 MDR tox 16.4µM and TDP1 cell noCPT 16.4µM.
Cc1cc(N=Nc2ccccc2C)ccc1N was read as TDP1 cell CPT inactive, KB-3-1 cytotox inactive, HT1080-NT tox inconclusive, HT1080 IDH1KD tx inconclusive, KB-V1 MDR tox inactive and TDP1 cell noCPT inactive.
`N#Cc1cc2c(nc1SCC(=O)Nc1ccc(Cl)c(C(F)(F)F)c1)C1CCN2CC1` gave TDP1 cell CPT 20.6µM and TDP1 cell noCPT 11.6µM.
`c1ccc(C[n+]2ccccc2)cc1` gave TDP1 cell CPT inconclusive, KB-3-1 cytotox inactive, HT1080-NT tox inactive, HT1080 IDH1KD tx inactive, KB-V1 MDR tox inactive and TDP1 cell noCPT 16.4µM.
`C[C@]12O[C@H](C[C@]1(O)CO)n1c3ccccc3c3c4c(c5c6ccccc6n2c5c31)CNC4=O` gave TDP1 cell CPT 0.299µM and TDP1 cell noCPT 0.376µM.
COc1cc(C)c(C(=O)CC(=O)c2c(C)cc(OC)cc2C)c(C)c1 was read as TDP1 cell CPT 15µM, KB-3-1 cytotox inactive, HT1080-NT tox inactive, HT1080 IDH1KD tx inconclusive, KB-V1 MDR tox inactive and TDP1 cell noCPT 12µM.
Screening CC(C)CCn1c(=O)c(C(=O)NCc2ccc3c(c2)OCO3)c(O)c2ccccc21 returned TDP1 cell CPT inconclusive, KB-3-1 cytotox inactive, HT1080-NT tox inactive, HT1080 IDH1KD tx inactive, KB-V1 MDR tox inconclusive and TDP1 cell noCPT inconclusive.
CC(C)CN1CCCC2(CCN(C(=O)Oc3ccccc3)CC2)C1 was read as TDP1 cell CPT inactive and TDP1 cell noCPT inactive.
`Cc1c(C(=O)NCCC2=CCCCC2)oc2ccc(S(=O)(=O)N3CCC4(CC3)OCCO4)cc12` gave TDP1 cell CPT 18.4µM, KB-3-1 cytotox inconclusive, HT1080-NT tox inactive, HT1080 IDH1KD tx inactive, KB-V1 MDR tox 16.4µM and TDP1 cell noCPT 23.1µM.
For O=[N+]([O-])c1ccc2nc(N3CCNCC3)ccc2c1 the results were TDP1 cell CPT inconclusive, KB-3-1 cytotox inactive, HT1080-NT tox inconclusive, HT1080 IDH1KD tx inconclusive, KB-V1 MDR tox inactive and TDP1 cell noCPT 21µM.
Screening COc1cccc(-c2nn3c(=O)cc(CN4CCN(C(=O)COc5ccccc5C)CC4)nc3s2)c1 returned TDP1 cell CPT inconclusive, KB-3-1 cytotox inactive, KB-V1 MDR tox inconclusive and TDP1 cell noCPT 23.1µM.
C=CC[C@@H](CC(=O)N(CCO)Cc1ccccc1)C(=O)NC[C@@H](OC(=O)[C@@H](CC=C)CC(=O)OC(C)(C)C)c1ccccc1 was read as TDP1 cell CPT inconclusive, KB-3-1 cytotox inactive, HT1080-NT tox inactive, HT1080 IDH1KD tx inactive, KB-V1 MDR tox inactive and TDP1 cell noCPT inconclusive.
For CCN(CC)CCNC(=O)c1c(O)c2ccccc2n(Cc2ccccc2)c1=O the results were TDP1 cell CPT 18.4µM, KB-3-1 cytotox inactive, HT1080-NT tox inconclusive, HT1080 IDH1KD tx inconclusive, KB-V1 MDR tox inactive and TDP1 cell noCPT 16.4µM.
For Cc1[nH]c2ccccc2c1C1=CCNCC1 the results were TDP1 cell CPT inconclusive, KB-3-1 cytotox inactive, HT1080-NT tox inactive, HT1080 IDH1KD tx inactive, KB-V1 MDR tox inactive and TDP1 cell noCPT inconclusive.
CC1OC(C)OC(C)O1 (stereo not given) was read as TDP1 cell CPT inactive and TDP1 cell noCPT inactive.
`COc1ccc(C(=O)O[C@H]2CC[C@@]3(C)C4CCC5[C@]6(O)C[C@H](O)[C@@]7(O)C(CN8C[C@@H](C)CC[C@H]8[C@@]7(C)O)[C@]6(O)C[C@@]53O[C@@]42O)cc1OC` (stereo not given in full) gave TDP1 cell CPT inactive and TDP1 cell noCPT inactive.
`ClCCN1CCSCC1` gave TDP1 cell CPT inconclusive, KB-3-1 cytotox inactive, HT1080-NT tox inactive, HT1080 IDH1KD tx inactive, KB-V1 MDR tox inactive and TDP1 cell noCPT inconclusive.
For COc1ccc(-c2nn3c(=O)cc(CN4CCN(S(=O)(=O)c5ccc(C)cc5)CC4)nc3s2)cc1 the results were TDP1 cell CPT 20.6µM, KB-3-1 cytotox inactive, KB-V1 MDR tox inactive and TDP1 cell noCPT 16.4µM.
For O=C(NN=Cc1ccc(N(CCCl)CCCl)cc1)C(=O)c1c[nH]c2ccccc12 the results were TDP1 cell CPT 21µM, KB-3-1 cytotox inconclusive, HT1080-NT tox inactive, HT1080 IDH1KD tx inconclusive, KB-V1 MDR tox inactive and TDP1 cell noCPT 15µM.
OCC1OC(n2cnc3c(Cl)ncnc32)C(O)C1O (stereo not given) was read as TDP1 cell CPT 9.2µM and TDP1 cell noCPT 4.6µM.
CCc1ccc([C@H]2[C@@H]3C(=O)C[C@@H]4C(=O)N(C5CCCCC5)C(=O)[C@@H]4[C@@H]3CN2S(=O)(=O)c2ccc(C)cc2)cc1 was read as TDP1 cell CPT inconclusive, KB-3-1 cytotox inactive, HT1080-NT tox inactive, HT1080 IDH1KD tx inactive, KB-V1 MDR tox inactive and TDP1 cell noCPT inconclusive.
For O=C(Nc1ccc(Cl)cc1C(=O)c1ccccc1)c1ccco1 the results were TDP1 cell CPT inactive, KB-3-1 cytotox inactive, HT1080-NT tox inactive, HT1080 IDH1KD tx inactive, KB-V1 MDR tox inactive and TDP1 cell noCPT inactive.
For O=C(O)c1ccccc1Nc1cccc(C(F)(F)F)c1 the results were TDP1 cell CPT 11.6µM!, KB-3-1 cytotox inactive, HT1080-NT tox inactive, HT1080 IDH1KD tx inactive, KB-V1 MDR tox inactive and TDP1 cell noCPT 15µM.
Cc1cc(-c2ccccc2)cc(-c2ccccc2)[n+]1CCc1ccccc1 was read as TDP1 cell CPT 0.184µM, KB-3-1 cytotox inconclusive, HT1080-NT tox inactive, HT1080 IDH1KD tx inactive, KB-V1 MDR tox inactive and TDP1 cell noCPT 0.206µM.
For COc1cc(/C=C2/C(=O)NC(=O)N(c3ccccc3)C2=O)ccc1O the results were TDP1 cell CPT inactive, KB-3-1 cytotox inactive, HT1080-NT tox inactive, HT1080 IDH1KD tx inactive, KB-V1 MDR tox inactive and TDP1 cell noCPT inactive.
For CNC(=O)Oc1ccc2c(c1)C1(C)CCN(C)C1N2C (stereo not given) the results were TDP1 cell CPT 24µM and TDP1 cell noCPT 30µM.
Screening O=c1[nH]c(=S)[nH]c(O)c1/C=C1/C=c2ccccc2=N1 returned TDP1 cell CPT 7.3µM, KB-3-1 cytotox inconclusive, HT1080-NT tox inconclusive, HT1080 IDH1KD tx inconclusive, KB-V1 MDR tox inactive and TDP1 cell noCPT 8.2µM.
For Cc1[nH]c2ccccc2c1CN1CCCCC1 the results were TDP1 cell CPT 1.6µM, KB-3-1 cytotox inconclusive, HT1080-NT tox inactive, HT1080 IDH1KD tx inactive, KB-V1 MDR tox inconclusive and TDP1 cell noCPT 3.7µM.

Source: PubChem
